Key:
[1] = molecular target: T1, Aurora kinase A (Homo sapiens) (UniProt O14965); settings: at 1 µM;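 also: values are mean percent inhibition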
T1 sequence (whole entry): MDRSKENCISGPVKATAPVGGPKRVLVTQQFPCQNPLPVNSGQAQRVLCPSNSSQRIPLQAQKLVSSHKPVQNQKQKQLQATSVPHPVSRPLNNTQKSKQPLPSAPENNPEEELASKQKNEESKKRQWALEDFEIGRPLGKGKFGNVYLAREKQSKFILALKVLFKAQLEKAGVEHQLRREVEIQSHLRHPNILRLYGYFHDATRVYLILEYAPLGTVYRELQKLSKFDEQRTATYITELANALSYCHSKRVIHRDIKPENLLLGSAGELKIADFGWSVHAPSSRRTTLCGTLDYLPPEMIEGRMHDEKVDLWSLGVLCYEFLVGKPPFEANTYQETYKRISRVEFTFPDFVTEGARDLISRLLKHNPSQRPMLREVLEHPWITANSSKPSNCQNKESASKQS

[2] = molecular target: Aurora kinase B (Homo sapiens) (UniProt Q96GD4); settings: at 0.1 µM
Chain of Aurora kinase B (Homo sapiens) (Q96GD4 whole entry): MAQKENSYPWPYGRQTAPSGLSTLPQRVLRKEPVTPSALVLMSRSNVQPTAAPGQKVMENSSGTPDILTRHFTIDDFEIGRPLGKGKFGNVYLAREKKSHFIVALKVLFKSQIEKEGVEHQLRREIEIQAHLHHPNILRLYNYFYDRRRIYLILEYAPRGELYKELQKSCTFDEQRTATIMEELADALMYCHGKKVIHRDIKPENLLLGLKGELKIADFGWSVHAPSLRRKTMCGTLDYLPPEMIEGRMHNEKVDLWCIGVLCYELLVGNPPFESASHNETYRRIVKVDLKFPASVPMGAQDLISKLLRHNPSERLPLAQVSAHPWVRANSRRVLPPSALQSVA

[3] = molecular target: Aurora kinase B (Homo sapiens) (UniProt Q96GD4); settings: at 1 µM
[4] = molecular target: T2, Aurora kinase C (Homo sapiens) (UniProt Q9UQB9); settings: at 0.1 µM
T2 sequence (whole entry): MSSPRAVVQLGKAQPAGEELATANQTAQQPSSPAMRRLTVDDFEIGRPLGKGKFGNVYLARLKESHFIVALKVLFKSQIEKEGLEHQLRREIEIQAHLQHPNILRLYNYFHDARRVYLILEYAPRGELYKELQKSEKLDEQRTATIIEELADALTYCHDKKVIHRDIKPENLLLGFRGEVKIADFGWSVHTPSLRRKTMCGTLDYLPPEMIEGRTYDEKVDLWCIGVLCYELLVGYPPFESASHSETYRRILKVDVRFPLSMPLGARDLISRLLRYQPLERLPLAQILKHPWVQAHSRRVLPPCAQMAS

[5] = molecular target: T2, Aurora kinase C (Homo sapiens); settings: at 1 µM
[6] = molecular target: Serine/threonine-protein kinase 10 (Homo sapiens) (UniProt O94804); settings: at 0.1 µM
Chain of Serine/threonine-protein kinase 10 (Homo sapiens) (O94804 whole entry, looked up): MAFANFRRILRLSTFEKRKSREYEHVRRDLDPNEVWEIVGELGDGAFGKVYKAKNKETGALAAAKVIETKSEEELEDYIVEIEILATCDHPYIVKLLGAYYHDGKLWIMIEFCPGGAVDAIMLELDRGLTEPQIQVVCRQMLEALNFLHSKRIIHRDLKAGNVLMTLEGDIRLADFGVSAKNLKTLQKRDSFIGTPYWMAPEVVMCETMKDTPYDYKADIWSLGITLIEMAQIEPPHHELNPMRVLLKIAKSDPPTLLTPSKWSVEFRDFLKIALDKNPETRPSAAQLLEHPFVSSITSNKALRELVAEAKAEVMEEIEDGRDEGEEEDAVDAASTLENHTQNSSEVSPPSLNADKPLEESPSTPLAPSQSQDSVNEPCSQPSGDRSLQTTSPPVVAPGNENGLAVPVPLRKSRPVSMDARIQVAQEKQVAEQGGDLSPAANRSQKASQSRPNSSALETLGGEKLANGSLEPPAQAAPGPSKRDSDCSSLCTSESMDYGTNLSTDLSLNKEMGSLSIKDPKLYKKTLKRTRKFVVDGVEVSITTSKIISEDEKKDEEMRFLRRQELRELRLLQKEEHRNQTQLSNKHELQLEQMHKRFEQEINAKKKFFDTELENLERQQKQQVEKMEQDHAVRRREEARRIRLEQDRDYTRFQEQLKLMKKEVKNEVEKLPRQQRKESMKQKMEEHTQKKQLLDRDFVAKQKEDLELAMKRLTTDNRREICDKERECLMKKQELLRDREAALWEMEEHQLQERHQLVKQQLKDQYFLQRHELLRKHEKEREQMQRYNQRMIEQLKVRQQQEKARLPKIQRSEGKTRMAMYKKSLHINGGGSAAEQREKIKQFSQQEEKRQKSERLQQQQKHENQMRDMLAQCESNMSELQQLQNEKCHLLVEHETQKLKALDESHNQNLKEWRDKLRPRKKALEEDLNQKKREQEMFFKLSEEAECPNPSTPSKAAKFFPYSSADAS

[7] = molecular target: Serine/threonine-protein kinase 10 (Homo sapiens) (UniProt O94804); settings: at 1 µM
[8] = molecular target: T3, Mitogen-activated protein kinase kinase kinase kinase 2 (Homo sapiens) (UniProt Q12851); settings: at 0.1 µM
T3 sequence (whole entry): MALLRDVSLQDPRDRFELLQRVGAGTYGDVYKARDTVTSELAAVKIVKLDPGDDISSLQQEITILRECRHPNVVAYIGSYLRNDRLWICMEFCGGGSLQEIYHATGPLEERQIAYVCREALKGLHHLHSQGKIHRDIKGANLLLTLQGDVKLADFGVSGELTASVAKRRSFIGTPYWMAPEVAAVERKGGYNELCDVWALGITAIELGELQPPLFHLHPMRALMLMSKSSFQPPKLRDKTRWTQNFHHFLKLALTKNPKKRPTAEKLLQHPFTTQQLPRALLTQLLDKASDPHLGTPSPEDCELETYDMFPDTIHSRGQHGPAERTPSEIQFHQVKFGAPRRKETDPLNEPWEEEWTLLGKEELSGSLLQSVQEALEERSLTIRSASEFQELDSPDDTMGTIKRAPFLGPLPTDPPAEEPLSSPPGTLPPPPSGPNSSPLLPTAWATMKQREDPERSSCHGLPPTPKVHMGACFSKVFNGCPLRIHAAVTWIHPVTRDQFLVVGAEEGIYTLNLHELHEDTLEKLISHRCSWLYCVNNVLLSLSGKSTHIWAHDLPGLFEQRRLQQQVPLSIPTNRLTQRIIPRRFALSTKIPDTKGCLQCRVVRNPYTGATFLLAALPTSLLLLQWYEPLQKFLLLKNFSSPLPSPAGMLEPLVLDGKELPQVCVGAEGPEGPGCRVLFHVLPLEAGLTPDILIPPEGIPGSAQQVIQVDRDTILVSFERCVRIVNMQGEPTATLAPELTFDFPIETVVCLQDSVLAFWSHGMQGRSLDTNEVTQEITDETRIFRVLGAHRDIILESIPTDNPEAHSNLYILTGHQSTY

[9] = molecular target: T3, Mitogen-activated protein kinase kinase kinase kinase 2 (Homo sapiens); settings: at 1 µM
[10] = molecular target: Mitogen-activated protein kinase kinase kinase kinase 4 (Homo sapiens) (UniProt O95819); settings: at 0.1 µM
Chain of Mitogen-activated protein kinase kinase kinase kinase 4 (Homo sapiens) (O95819 2-1239 limits assumed): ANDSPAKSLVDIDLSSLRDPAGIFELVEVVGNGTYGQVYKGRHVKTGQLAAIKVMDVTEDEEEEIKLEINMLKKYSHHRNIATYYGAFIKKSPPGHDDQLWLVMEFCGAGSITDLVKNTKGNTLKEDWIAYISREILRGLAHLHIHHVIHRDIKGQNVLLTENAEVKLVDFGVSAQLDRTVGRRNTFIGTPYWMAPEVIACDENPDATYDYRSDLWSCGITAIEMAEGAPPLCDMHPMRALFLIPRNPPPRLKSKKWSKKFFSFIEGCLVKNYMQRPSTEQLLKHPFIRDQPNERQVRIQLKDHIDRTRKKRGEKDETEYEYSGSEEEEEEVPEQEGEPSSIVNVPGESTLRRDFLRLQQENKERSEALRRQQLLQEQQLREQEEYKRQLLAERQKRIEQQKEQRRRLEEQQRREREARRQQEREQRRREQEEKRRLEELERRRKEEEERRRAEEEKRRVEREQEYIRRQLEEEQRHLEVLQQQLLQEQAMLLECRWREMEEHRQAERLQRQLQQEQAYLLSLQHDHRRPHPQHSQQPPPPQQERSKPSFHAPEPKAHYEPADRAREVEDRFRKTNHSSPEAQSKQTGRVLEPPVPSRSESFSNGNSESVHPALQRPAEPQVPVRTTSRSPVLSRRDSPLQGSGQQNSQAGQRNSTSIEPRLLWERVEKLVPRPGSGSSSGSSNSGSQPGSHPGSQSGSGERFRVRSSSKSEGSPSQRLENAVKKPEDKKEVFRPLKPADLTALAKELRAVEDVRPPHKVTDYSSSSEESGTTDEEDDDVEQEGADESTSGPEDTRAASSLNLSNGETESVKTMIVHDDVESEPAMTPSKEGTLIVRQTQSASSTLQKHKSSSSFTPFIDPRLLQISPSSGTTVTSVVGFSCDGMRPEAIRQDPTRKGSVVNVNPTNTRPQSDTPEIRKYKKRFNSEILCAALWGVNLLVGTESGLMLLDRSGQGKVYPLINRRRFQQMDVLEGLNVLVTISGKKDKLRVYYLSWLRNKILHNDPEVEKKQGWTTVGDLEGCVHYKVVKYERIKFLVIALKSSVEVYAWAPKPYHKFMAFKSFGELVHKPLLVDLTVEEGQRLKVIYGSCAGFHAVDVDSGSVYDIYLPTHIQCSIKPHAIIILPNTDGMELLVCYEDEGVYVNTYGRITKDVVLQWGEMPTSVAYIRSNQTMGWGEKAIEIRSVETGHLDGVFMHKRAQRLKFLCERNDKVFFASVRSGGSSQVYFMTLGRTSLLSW

SMILES | inhibition [1] [%] | inhibition [2] [%] | inhibition [3] [%] | inhibition [4] [%] | inhibition [5] [%] | inhibition [6] [%] | inhibition [7] [%] | inhibition [8] [%] | inhibition [9] [%] | inhibition [10] [%]
O=C1Nc2ccccc2/C1=C/Nc1ccc2[nH]c(=O)[nH]c2c1 | 52 | 10.8 | 44.7 | 9.06 | 81.9 | 8.73 | 17 | 1.3 | 15.2 | 25.3
CC(C)c1ccc2c(c1)NC(=O)/C2=N/Nc1ccc(S(N)(=O)=O)cc1 | 8.05 | 1.3 | 7 | -4.39 | 6.7 | -0.47 | 2.14 | 2.41 | 2.01 | 12.8
CN(C)c1cc2c(Nc3ccc4c(cnn4Cc4ccccc4)c3)ncnc2cn1 | 12.8 | -0.85 | 8.49 | 2.76 | 27.6 | 6.27 | 13.9 | 0.85 | 0.49 | 2.93
CN(C)CCCn1c(-c2nonc2N)nc2cnccc21 | 6.09 | 3.93 | 4.46 | 0.95 | 6.01 | 3.09 | 6.11 | 2.05 | 4.37 | 5.05
COc1cc2ncnc(Nc3ccc(C)c(O)c3)c2cc1OC | 7.23 | 4.5 | 8.54 | 1.17 | 4.32 | 21.1 | 70.1 | 2.26 | 5.63 | 7.16
COc1ccc2ncnc(Nc3ccc(OCc4ccccc4)cc3)c2c1 | 8.54 | 2.34 | 22 | 1.84 | 10.5 | 4.51 | 9.23 | 0.8 | 1.74 | 3.79
CS(=O)(=O)CCNCc1nc(-c2ccc3ncnc(Nc4ccc(OCc5cccc(C(F)(F)F)c5)cc4)c3c2)cs1 | 2.26 | 4.85 | 6.3 | 5.42 | 5.59 | 6.68 | 10 | -0.19 | 3.96 | 1.73
C[C@@H](Oc1cc(-n2cnc3ccc(OCC4CCN(C)CC4)cc32)sc1C(N)=O)c1ccccc1C(F)(F)F | -0.47 | -2.46 | 2.14 | -1.94 | 0.8 | 64.5 | 90.5 | 1.86 | 12.1 | -0.3
CCS(=O)(=O)c1ccc(OC)c(Nc2ncc(-c3cccc(OC)c3)o2)c1 | 34.5 | 2.15 | 5.4 | 1.61 | 14.6 | 4.31 | 8.64 | 1.39 | 6.14 | 4.46
Cc1ccc2c(c1)/C(=N/Nc1ccc(S(N)(=O)=O)cc1)C(=O)N2 | 27.8 | 1.05 | 7.36 | 1.16 | 23.6 | 0.32 | 3.53 | 1.01 | 4.98 | 27.3
NS(=O)(=O)c1ccc(-c2cc3ccncc3cc2OCc2ccccc2)cc1 | 7.25 | 2.9 | 4.42 | -0.1 | -6.92 | 3.53 | 9.35 | -0.94 | 2.03 | 5.89
NC(=O)c1sc(-n2cnc3ccccc32)cc1OCc1ccccc1Br | 4.39 | 4.16 | 9.94 | 1.83 | 8.84 | 17.4 | 60.6 | 2.47 | 8.46 | 4.11
CN(c1ccc(NC(=O)Nc2ccc(OC(F)(F)F)cc2)cc1)c1ccnc(Nc2cccc(S(N)(=O)=O)c2)n1 | 76.8 | 63.9 | 79 | 30.7 | 96.5 | 26 | 70.4 | 18.4 | 69.5 | 24.4
CCOc1nccc2c1nc(-c1nonc1N)n2CC | 8.92 | 5.61 | 8.46 | 2.28 | -5.69 | 11.5 | 19.9 | 5.01 | 10.6 | 3.98
NC(=O)c1cccc(Nc2nccc(Nc3cccc(F)c3)n2)c1 | 65.5 | 12.6 | 49.3 | 25.6 | 85.2 | -0.14 | 12.3 | 0.98 | 14.1 | 8.77
Cc1ccc2c(-c3ccnc(Nc4ccc5c(c4)OCCO5)n3)c(-c3ccc(C(F)(F)F)cc3)nn2n1 | 0.25 | -0.46 | -2.36 | 0.45 | 1.78 | 3.03 | 5.81 | 1.07 | 2.41 | 0.41
Nc1nccc(-c2c(-c3ccc(F)cc3)nn3cc(C(F)(F)F)ccc23)n1 | 1.39 | 1.38 | 0.7 | 1.04 | 0.73 | -0.92 | 3.24 | 2.23 | 1.52 | -0.02
[O-][S+]1CCN(Cc2ccc(-c3ccc4ncnc(Nc5ccc(OCc6ccccc6)c(Cl)c5)c4c3)o2)CC1 | 2.75 | 3.28 | 5.05 | -0.09 | 1.6 | 3.93 | 12.3 | -0.35 | 1.53 | 0.26
COc1cccc(-n2ncc3c(N/N=C/c4ccc(S(C)(=O)=O)cc4)ncnc32)c1 | 28.4 | 9.58 | 42.4 | 0.72 | 12.2 | 6.63 | 16.3 | 0.47 | 0.9 | 16.2
NS(=O)(=O)c1ccc(NC=C2C(=O)Nc3ccc4ncsc4c32)cc1 | 90.4 | 29.9 | 69.6 | 28.4 | 92.2 | 6.33 | 26.9 | 27.2 | 66.5 | 69.4

Reference: ChEMBL document CHEMBL1961873, “Compounds: GSK PKIS; Assays: Nanosyn kinase panel” (2012)
